For some of these results: Entries with a potency or affinity are not part of this list.

What all share (design): scale not given: direction of the effect not stated beside the values
Test [1] deals with Protein translocase subunit SecA (Escherichia coli (strain K12)) (UniProt P10408). The test can be described thus: Assay to Identify E. coli SecA ATPase Inhibitors. Particulars: 30 µM. Format: functional.
The target of test [2] is T1, Ubiquitin-activating enzyme e1, putative (Leishmania donovani (strain BPK282A1)) (UniProt E9BSI1).
T1 sequence (whole entry): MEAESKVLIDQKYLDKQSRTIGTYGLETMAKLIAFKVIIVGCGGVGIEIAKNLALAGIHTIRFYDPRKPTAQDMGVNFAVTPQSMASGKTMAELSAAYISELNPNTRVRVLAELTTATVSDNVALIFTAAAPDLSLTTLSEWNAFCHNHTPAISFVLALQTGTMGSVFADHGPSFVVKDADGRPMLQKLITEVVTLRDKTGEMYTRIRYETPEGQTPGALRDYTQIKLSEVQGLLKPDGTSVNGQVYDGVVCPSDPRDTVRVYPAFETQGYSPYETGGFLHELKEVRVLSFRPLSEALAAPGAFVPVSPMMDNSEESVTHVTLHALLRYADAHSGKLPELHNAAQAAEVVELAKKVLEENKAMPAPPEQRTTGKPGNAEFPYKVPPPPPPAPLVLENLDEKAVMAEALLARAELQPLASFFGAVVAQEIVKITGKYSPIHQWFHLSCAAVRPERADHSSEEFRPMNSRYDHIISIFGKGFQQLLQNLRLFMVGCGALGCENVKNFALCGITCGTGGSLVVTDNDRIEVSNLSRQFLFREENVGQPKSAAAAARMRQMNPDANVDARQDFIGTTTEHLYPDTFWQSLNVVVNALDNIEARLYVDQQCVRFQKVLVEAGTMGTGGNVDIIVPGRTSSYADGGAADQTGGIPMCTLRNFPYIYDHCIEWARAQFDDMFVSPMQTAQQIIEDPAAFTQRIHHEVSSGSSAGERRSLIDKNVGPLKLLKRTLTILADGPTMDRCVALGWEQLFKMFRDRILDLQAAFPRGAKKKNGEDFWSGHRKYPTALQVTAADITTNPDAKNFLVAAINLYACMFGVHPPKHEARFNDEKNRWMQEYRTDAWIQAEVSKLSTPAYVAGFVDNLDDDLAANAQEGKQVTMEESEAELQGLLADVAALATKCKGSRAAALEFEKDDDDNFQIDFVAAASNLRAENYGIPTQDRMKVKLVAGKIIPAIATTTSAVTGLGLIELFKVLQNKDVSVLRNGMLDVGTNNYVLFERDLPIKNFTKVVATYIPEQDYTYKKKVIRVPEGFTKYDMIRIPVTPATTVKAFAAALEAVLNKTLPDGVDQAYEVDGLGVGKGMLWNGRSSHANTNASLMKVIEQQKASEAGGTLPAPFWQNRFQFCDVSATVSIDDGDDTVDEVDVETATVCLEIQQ
The test can be described thus: Leishmania donovani Ubiquitin Activating Enzyme (LdE1). Particulars: 30 µM. Format: functional.

Test [3] concerns the target AMP-activated protein kinase, AMPK (Homo sapiens) (UniProt P54646+O43741+P54619+Q9UGJ0+Q9Y478+Q13131+Q9UGI9). The test can be described thus: AMP-dependent Kinase enzyme assay. An in vitro enzyme assay that detects ADP turnover that is directly proportional to AMPK activity. This uses naive AMPK that is activated during the assay with MK-8722. Format: functional. The note with it: 30 µM.

The target in test [4] is Sialic acid-binding Ig-like lectin 9 (Homo sapiens) (UniProt Q9Y336). The test can be described thus: Hs-Siglec9 ALPHAscreen SOP 20170721. Particulars: 10 µM.
A further test concerns Trypanosoma cruzi. The test can be described thus: Trypanosoma cruzi phosphomannomutase and mannose-1-phosphate guanylyltransferase assay. The note with it: 10 µM. Format: functional.
For test [5], the target named is T2, Arginase-2, mitochondrial (Homo sapiens) (UniProt P78540).
T2 sequence (whole entry): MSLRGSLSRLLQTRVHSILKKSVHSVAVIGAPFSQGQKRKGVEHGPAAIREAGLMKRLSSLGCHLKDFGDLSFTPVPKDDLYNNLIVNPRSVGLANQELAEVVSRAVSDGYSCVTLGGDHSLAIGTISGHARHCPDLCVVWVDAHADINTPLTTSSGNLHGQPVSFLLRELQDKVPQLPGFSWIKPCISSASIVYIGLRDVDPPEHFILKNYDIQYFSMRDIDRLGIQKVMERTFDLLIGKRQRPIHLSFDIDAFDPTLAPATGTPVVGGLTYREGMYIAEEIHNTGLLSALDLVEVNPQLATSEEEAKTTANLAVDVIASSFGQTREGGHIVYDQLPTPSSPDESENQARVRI
The experiment in a line: in vitro enzyme assay to detect the production of urea directly proportional to the activity of Arginase II. Further: in the data most compounds retested in dose-response had high values. Format: functional. The note with it: 33.3 µM.

For test [6], the target named is T3, Proteasome subunit beta (Trypanosoma cruzi) (UniProt O96673).
T3 sequence (whole entry): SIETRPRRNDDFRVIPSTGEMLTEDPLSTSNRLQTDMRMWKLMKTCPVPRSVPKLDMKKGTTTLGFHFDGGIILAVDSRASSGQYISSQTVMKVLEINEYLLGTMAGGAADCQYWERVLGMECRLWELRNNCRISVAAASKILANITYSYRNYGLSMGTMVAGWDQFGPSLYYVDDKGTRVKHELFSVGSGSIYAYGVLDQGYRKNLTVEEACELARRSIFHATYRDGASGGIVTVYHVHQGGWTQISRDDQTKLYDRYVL
The test can be described thus: Trypanosoma cruzi proteasome chymotrypsin-like activity (TcProtChymo) assay. Further: in the data most compounds retested in dose-response had high values. Format: functional. The note with it: 9.37 µM.

The species named for the next test is Homo sapiens. The test can be described thus: To identify inhibition of the IFN signalling (Jak-Stat) pathway via expression of an eGFP reporter gene under the control of an IFN-stimulated response element (ISRE) containing MxA promoter. Format: functional. Particulars: 30 µM. For orientation: A reporter such as luciferase makes a cellular process visible.
Test [7] addresses T4, Tyrosyl-tRNA synthetase, putative (Trypanosoma cruzi (strain CL Brener)) (UniProt Q4DSP6).
T4 sequence (whole entry): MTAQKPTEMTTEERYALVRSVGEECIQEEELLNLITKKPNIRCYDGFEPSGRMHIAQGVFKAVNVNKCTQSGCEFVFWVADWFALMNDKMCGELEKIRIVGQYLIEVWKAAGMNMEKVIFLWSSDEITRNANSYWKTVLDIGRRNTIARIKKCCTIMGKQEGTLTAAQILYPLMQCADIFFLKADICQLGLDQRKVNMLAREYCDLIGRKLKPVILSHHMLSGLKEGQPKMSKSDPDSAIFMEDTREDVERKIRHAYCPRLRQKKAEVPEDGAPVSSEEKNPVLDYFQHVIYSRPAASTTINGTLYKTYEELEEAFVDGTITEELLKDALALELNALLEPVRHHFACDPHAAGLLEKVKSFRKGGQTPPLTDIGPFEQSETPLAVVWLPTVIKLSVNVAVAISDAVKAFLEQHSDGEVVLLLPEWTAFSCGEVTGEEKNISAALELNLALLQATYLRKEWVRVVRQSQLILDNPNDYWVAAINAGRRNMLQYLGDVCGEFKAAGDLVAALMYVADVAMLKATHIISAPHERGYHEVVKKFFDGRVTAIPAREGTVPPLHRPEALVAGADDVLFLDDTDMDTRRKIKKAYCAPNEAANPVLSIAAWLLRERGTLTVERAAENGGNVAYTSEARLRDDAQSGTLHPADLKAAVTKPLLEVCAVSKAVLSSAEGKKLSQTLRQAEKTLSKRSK
The test can be described thus: Trypanosoma cruzi tyrosyl tRNA synthetase (TcYRS) _High Tyrosine SOP. Further: in the data most compounds retested in dose-response had high values. Format: functional. The note with it: 30 µM.

For test [8], the target named is T4, Tyrosyl-tRNA synthetase, putative (Trypanosoma cruzi (strain CL Brener)). The test can be described thus: Trypanosoma cruzi tyrosyl tRNA synthetase (TcYRS) SOP. Format: functional. Particulars: 30 µM.
Test [9] has as its target Chromo domain-containing protein 1 (Saccharomyces cerevisiae (strain ATCC 204508 / S288c) (Baker's yeast)) (UniProt P32657). The test can be described thus: ScCHD-1 Enzyme Inhibition Assay. Further: in the data most compounds retested in dose-response had high values. Format: functional. Particulars: 30 µM.

Chain of Chromo domain-containing protein 1 (Saccharomyces cerevisiae (strain ATCC 204508 / S288c) (Baker's yeast)) (P32657 whole entry, the tested form may be a part): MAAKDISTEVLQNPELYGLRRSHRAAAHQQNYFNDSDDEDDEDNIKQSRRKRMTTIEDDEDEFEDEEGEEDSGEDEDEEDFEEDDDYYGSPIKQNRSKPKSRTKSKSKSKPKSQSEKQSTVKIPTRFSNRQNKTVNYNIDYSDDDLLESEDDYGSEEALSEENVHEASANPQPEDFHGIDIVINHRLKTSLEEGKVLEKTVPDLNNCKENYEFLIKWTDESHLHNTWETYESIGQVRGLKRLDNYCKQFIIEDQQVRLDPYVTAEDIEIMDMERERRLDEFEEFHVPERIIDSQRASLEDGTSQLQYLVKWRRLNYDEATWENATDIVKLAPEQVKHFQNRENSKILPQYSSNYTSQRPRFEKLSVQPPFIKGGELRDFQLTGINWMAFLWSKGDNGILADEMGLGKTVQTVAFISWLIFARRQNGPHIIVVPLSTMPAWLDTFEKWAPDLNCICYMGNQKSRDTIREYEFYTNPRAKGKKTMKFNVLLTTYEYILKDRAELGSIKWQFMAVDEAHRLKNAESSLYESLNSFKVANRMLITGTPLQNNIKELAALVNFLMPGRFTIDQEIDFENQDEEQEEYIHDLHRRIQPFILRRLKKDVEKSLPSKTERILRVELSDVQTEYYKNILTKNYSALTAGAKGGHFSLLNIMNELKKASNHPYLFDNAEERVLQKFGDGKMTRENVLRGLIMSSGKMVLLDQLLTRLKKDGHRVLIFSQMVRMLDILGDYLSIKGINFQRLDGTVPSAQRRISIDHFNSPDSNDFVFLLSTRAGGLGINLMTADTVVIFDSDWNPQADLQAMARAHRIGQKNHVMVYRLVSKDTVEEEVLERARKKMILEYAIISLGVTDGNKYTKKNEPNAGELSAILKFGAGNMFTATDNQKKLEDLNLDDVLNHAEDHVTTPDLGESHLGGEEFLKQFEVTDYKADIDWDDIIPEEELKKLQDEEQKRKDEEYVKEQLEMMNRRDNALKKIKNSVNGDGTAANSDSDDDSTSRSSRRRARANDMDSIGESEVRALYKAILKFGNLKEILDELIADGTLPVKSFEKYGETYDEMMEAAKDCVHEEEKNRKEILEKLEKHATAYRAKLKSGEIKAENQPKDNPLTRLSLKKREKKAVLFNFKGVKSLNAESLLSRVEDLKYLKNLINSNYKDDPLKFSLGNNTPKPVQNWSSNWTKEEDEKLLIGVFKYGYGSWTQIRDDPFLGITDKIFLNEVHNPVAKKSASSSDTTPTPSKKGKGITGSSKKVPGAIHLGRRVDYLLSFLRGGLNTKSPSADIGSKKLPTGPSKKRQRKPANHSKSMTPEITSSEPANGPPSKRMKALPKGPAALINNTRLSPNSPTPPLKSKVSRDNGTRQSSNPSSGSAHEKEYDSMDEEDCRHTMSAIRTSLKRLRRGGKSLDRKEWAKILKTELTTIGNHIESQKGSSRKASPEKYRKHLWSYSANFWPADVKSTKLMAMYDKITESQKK
Chain of Protein translocase subunit SecA (Escherichia coli (strain K12)) (P10408 whole entry): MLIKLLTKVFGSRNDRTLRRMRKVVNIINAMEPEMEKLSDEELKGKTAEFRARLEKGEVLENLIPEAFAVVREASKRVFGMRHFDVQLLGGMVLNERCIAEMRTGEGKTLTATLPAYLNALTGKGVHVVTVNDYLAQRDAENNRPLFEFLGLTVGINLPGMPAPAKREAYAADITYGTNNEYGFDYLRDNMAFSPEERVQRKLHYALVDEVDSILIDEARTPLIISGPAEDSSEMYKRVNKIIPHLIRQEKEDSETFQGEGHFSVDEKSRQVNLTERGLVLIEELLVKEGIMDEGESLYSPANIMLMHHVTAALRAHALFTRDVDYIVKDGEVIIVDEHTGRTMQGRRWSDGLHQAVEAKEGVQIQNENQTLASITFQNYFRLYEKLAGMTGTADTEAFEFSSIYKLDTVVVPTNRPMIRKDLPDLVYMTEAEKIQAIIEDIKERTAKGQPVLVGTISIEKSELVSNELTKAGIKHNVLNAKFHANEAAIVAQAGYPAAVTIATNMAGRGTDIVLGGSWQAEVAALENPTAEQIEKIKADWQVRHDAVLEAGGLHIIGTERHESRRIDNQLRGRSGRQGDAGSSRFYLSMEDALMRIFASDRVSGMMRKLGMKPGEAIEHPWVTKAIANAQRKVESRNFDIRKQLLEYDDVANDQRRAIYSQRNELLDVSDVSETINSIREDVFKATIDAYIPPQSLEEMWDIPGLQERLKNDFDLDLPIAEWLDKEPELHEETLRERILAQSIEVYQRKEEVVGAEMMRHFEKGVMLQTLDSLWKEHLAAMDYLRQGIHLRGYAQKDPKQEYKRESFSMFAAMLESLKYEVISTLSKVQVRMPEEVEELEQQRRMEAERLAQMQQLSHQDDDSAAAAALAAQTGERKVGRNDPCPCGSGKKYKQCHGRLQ
Chain of Sialic acid-binding Ig-like lectin 9 (Homo sapiens) (Q9Y336 whole entry): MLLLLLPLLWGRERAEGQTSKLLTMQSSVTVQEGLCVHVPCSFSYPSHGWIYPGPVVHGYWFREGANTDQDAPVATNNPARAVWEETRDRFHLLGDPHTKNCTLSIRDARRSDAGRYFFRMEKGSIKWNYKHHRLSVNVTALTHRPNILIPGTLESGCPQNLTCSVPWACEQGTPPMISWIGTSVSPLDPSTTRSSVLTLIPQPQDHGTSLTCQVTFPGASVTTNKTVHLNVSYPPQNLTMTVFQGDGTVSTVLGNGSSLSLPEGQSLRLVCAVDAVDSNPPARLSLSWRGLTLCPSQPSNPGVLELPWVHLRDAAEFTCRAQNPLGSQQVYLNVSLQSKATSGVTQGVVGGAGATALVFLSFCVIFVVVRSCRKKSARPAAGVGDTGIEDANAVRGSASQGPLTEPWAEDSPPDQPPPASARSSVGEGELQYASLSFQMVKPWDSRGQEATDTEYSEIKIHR

In the case of `CCOCCN1CCN(Cc2cccc(C(=O)N(C)C)c2)CC1`, the Percent Effect in test [1] is -10.3%; in test [2] it was 0%; in test [3], -8.88%; in [4] it was 18%; in the test on Trypanosoma cruzi it was 9.38%; in test [5], -2.03%. Also, the Percent Effect in test [6] was 0%; in the test filed under Homo sapiens it was 2.86%; in test [7], 6.93%; in test [8], 23.2%; in test [9], 46.2%.
Regarding `CCn1ccnc1CN1CCN(CCOc2ccccc2OC)CC1`, the Percent Effect in test [1] is -1.18%; in [2] it was 0%; in test [3], -0.305%; in test [4], 3.72%; in the test with Trypanosoma cruzi, 6.39%; in test [5], 4.21%. Besides, the Percent Effect in test [6] is 8.19%; in the test listed under Homo sapiens, 7.16%; in [7], 0.49%; in [8], 7.32%; in [9] it was -2.76%.
With `CC(=O)N(Cc1noc(C)n1)C1CCN(Cc2cc(C)on2)C1` (stereo unspecified), the Percent Effect is -2.56% in test [1]; 18.2% in test [2]; 1.37% in test [3]; -5.63% in test [4]; 0.0979% in the test with Trypanosoma cruzi; -1.05% in test [5]. In addition, the Percent Effect in test [6] was 18.5%; in the test filed under Homo sapiens, 12.2%; in test [7], 10.5%; in [8], 30.6%; in test [9], -15%.
As for `COc1ccc2cc(C3CN(C(=O)C4CCOCC4)CCO3)ccc2c1` (stereo unspecified), the Percent Effect in test [1] is -3.12%; in test [2] it was 2.7%; in test [3], 1.82%; in [4], 0.48%; in the test with Trypanosoma cruzi, 1.93%; in test [5], 2.38%. In addition, the Percent Effect in [6] was 9.31%; in the test listed under Homo sapiens, -4.85%; in [7], 4.76%; in test [8], 12.2%; in [9], -2.89%.
With `COc1ccc(CN2CCn3cc(CN4CCCCC4)nc3C2)cc1`, the Percent Effect is -4.9% in test [1]; 2.6% in [2]; 1.83% in [3]; -4.04% in test [4]; -0.888% with Trypanosoma cruzi; -4.52% in test [5]. The Percent Effect in test [6] was 10.3%; in the test filed under Homo sapiens it was -6.42%; in [7] it was 3.17%; in [8], -8.97%; in test [9], -2.75%.
On to `COc1ccc2c(c1)CC(NC(=O)NCc1cccs1)CO2` (stereo unspecified), for which the Percent Effect in test [1] was 2.24%; in test [2] it was 7.79%; in test [3], 5.45%; in test [4] it was -2.89%; with Trypanosoma cruzi it was -5.62%; in test [5], -112%. Besides, the Percent Effect in test [6] was 5.4%; in the test filed under Homo sapiens it was 5.91%; in [7], 2.12%; in [8], 8.97%; in test [9] it was -2.81%.
In the case of `Cc1cc(=O)[nH]c(NCCNC(=O)C(c2ccc(F)cc2)N(C)C)n1` (stereo unspecified), the Percent Effect in test [1] was 4.65%; in test [2] it was 11%; in test [3] it was 0.926%; in [4], 2.46%; in the test with Trypanosoma cruzi, -9.72%; in test [5], -10.8%. Besides, the Percent Effect was 17.4% in test [6]; 21.7% in the test listed under Homo sapiens; 8.33% in test [7]; 16.1% in test [8]; -5.31% in test [9].
For the compound `Cc1noc(-c2ccc(N3CCCC(C(=O)N4CCSCC4)C3)nc2)n1` (stereo unspecified), the Percent Effect in test [1] is -5.7%; in test [2] it was -2.74%; in test [3], 24%; in test [4] it was 1.74%; in the test with Trypanosoma cruzi, -3.92%; in test [5], -1.36%. Besides, the Percent Effect is 6.57% in [6]; -0.682% in the test filed under Homo sapiens; 1.07% in [7]; 2.5% in test [8]; -3.84% in test [9].
Regarding `CN(C)C(CNS(=O)(=O)c1ccc(F)cc1F)c1cccn1C` (stereo unspecified), the Percent Effect is -6.84% in [1]; 8.22% in [2]; 2.21% in test [3]; -1% in [4]; -4.9% with Trypanosoma cruzi; 2.73% in test [5]. The Percent Effect in test [6] is 10.8%; in the test listed under Homo sapiens, 13.6%; in test [7], 4.3%; in [8], 12.5%; in test [9], -4.19%.
`COc1ccc(CCN2CCCC2Cn2nc(C)nc2C)cc1` (stereo unspecified): the Percent Effect in test [1] is -3.93%; in test [2], 10.1%; in test [3] it was -5.37%; in test [4], -5.48%; in the test on Trypanosoma cruzi, -0.85%; in test [5], 6.46%. For the same compound, the Percent Effect is 6.31% in test [6]; 26.4% in the test filed under Homo sapiens; 6.4% in test [7]; 8.86% in test [8]; -5.44% in [9].
For `CN(C)C(=O)Cc1ccc(NC(=O)NC2CCCCC2)cc1`, the Percent Effect in [1] is -1.35%; in test [2], -5.41%; in [3], -1.19%; in test [4], 3.35%; in the test with Trypanosoma cruzi, 6.56%; in test [5], -2.86%. The Percent Effect in [6] was 16%; in the test filed under Homo sapiens, 11%; in [7] it was 1.59%; in test [8], 7.32%; in [9] it was -0.0586%.

For the origin of these results see ChEMBL document CHEMBL3988442, “University of Dundee, Small-Polar-MMV Screening Library” (2021).
